In PubChem BioAssay (EPA / NIEHS) one finds outcome and AC50 data, which are given here for 21 compounds.

“And” between values parts separate entries of the source, which are not always exact repeats. Identical values can stand only once. Some structures have more than one record in an assay (separate samples or runs), and their calls can disagree. The source made the active and inactive calls. How the source made its calls: active means hit-call score of the fitted dose curve at least 0.9, where 1 is the maximum; inactive means score below 0.9.

Test [1] in a line: BSK_CASM3C_SRB: Viability Assessment in the BioMAP Diversity Plus: CASM3C Assay (AID 2283050).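 Further: total protein by SRB staining as cytotoxicity measure in parallel cultures.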 The settings on record: primary human coronary artery smooth muscle cells.
Read-out in test [2]: Thrombomodulin, THBD (gene 7056)
The experiment in a line: BSK_CASM3C_Thrombomodulin: BioMAP Diversity Plus: CASM3C Assay for Thrombomodulin Biomarker Activity (AID 2283051).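 Further: thrombomodulin protein level measured by ELISA 24 h after dosing.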 The settings on record: primary human coronary artery smooth muscle cells; actives raise or lower the signal.

Read-out in test [3]: Tissue Factor, F3 (gene 2152)
As to the kind of experiment: BSK_CASM3C_TissueFactor: BioMAP Diversity Plus: CASM3C Assay for Tissue Factor Biomarker Activity (AID 2283052).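 Further: cell surface tissue factor protein level read by ELISA.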 The settings on record: primary human coronary artery smooth muscle cells; actives raise or lower the signal.

Read-out in test [4]: Interferon-gamma inducible Protein 10 (IP10), CXCL10 (gene 3627)
As to the kind of experiment: BSK_hDFCGF_IP10: BioMAP Diversity Plus: hDFCGF Assay for Interferon-gamma inducible Protein 10 (IP10) Biomarker Activity (AID 2283053). Conditions: primary human foreskin fibroblasts; actives raise or lower the signal. The essentials:
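Human foreskin fibroblast primary cells (hDFCGF system) were dosed with chemical and assayed at 24 h; IP-10 measured by ELISA. Activity fitted bidirectionally relative to DMSO negative control as baseline.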

Read-out in test [5]: Urokinase-type plasminogen activator receptor (uPAR), PLAUR (gene 5329)
The experiment in a line: BSK_CASM3C_uPAR: BioMAP Diversity Plus: CASM3C Assay for Urokinase-type plasminogen activator receptor (uPAR) Biomarker Activity (AID 2283054).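 Further: cell-surface uPAR protein level quantified by ELISA.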 Conditions: primary human coronary artery smooth muscle cells; actives raise or lower the signal.

Read-out in test [6]: Vascular cell adhesion molecule 1 (VCAM1), VCAM1 (gene 7412)
As to the kind of experiment: BSK_CASM3C_VCAM1: BioMAP Diversity Plus: CASM3C Assay for Vascular cell adhesion molecule 1 (VCAM1) Biomarker Activity (AID 2283055).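 Further: VCAM-1 protein level quantified by ELISA on the cells.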 Conditions: primary human coronary artery smooth muscle cells; actives raise or lower the signal.

Read-out in test [7]: Collagen III, COL3A1 (gene 1281)
The experiment in a line: BSK_hDFCGF_CollagenIII: BioMAP Diversity Plus: hDFCGF Assay for Collagen III Biomarker Activity (AID 2283056). The settings on record: primary human foreskin fibroblasts; actives raise or lower the signal. Summed up: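 Cells: human foreskin fibroblasts, primary. Dosing followed by 24 h incubation, then ELISA for collagen III. Both increases and decreases scored relative to DMSO.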

Read-out in test [8]: Epidermal growth factor receptor (EGFR), EGFR (gene 1956)
The experiment in a line: BSK_hDFCGF_EGFR: BioMAP Diversity Plus: hDFCGF Assay for Epidermal growth factor receptor (EGFR) Biomarker Activity (AID 2283057). Conditions: primary human foreskin fibroblasts; actives raise or lower the signal. The essentials: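 Primary human foreskin fibroblasts were exposed to compound for 24 h, after which cell-surface EGFR was quantified by ELISA. Activity was fitted bidirectionally against the DMSO negative control as baseline.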

Read-out in test [9]: Interleukin-8 (IL8), CXCL8 (gene 3576)
The experiment in a line: BSK_hDFCGF_IL8: BioMAP Diversity Plus: hDFCGF Assay for Interleukin-8 (IL8) Biomarker Activity (AID 2283058). The settings on record: primary human foreskin fibroblasts; actives raise or lower the signal. Summed up:
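IL-8 levels from compound-treated primary human fibroblasts were read by ELISA at 24 h, with DMSO serving as baseline for bidirectional fitting.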

Test [10] is described as follows: BSK_hDFCGF_Proliferation: Cell Proliferation Assessment in the BioMAP Diversity Plus: hDFCGF Assay (AID 2283059).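 Further: curves fitted for both rise and fall of signal versus DMSO baseline.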 Conditions: primary human foreskin fibroblasts. The essentials: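 Total protein read at 560 nm after 0.1% SRB staining of TCA-fixed human skin fibroblasts, […]. Activity is fitted in both directions relative to DMSO as baseline.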

With `Nc1ccc([N+](=O)[O-])cc1Cl`, the outcome in test [1], in test [2], in [3], in [4], in test [6] and in test [7] was inactive. The result in test [8], in test [9] and in test [10] was inactive. Also, in [5], the AC50 is 0.0567 µM (active).
In the case of `CC(Cc1ccc(OCC(=O)O)cc1)NCC(O)c1csc(C(F)(F)F)n1` (stereo not given), the result in test [1], in test [2], in test [3], in [4], in [5] and in test [6] was inactive. The result in test [7], in test [8], in test [9] and in test [10] was inactive.
In the case of `COC(=O)C(F)(F)C(F)(F)OC(F)(C(F)(F)F)C(F)(F)OC(F)=C(F)F` (stereo not given), the outcome in [1], in [2], in test [3], in [5], in test [6] and in test [7] was inactive. In addition, the outcome in [8], in test [9] and in test [10] was inactive. In addition, the AC50 is 5.35 µM (active) and 2.92 µM (active) in [4]; 5.81 µM (active) in [10].
Turning to `CCC(C)(C)c1ccc(O)cc1`, the result in [1], in [2], in test [3], in test [4], in test [5] and in [6] was inactive. The outcome in test [7], in test [8], in test [9] and in test [10] was inactive.
With `c1ccc2c(c1)Nc1ccccc1S2`, the outcome in test [1], in test [3], in test [5], in test [6], in test [7] and in test [8] was inactive. In addition, in [9], the result was inactive. Also, the concentration at half-maximal activity (AC50) in test [2] was 0.542 µM (active); in test [4], 20 µM (active); in test [10], 30.4 µM (active).
As for `CCCCCCCc1ccc(O)cc1`, the AC50 in test [1] was 39 µM (active); in test [4], 22.6 µM (active); in test [5], 38 µM (active); in [6] it was 28.5 µM (active); in [7] it was 15.5 µM (active); in [9] it was 35.1 µM (active). Further, in test [10], the AC50 was 13.5 µM (active). Further, the outcome in [2], in test [3] and in test [8] was inactive.
For the compound `COP(=O)(O)OC`, the outcome in test [1], in test [2], in test [3], in [4], in test [5] and in [6] was inactive. Also, the result in [7], in [8], in [9] and in test [10] was inactive.
Consider `OCC1CO1` (stereo not given), for which the outcome in test [1], in [2], in test [3], in test [4], in test [5] and in test [6] was inactive. The outcome in [7], in test [8], in [9] and in [10] was inactive.
For the compound `CCOS(=O)(=O)OCC`, the outcome in test [1], in [2], in [3], in test [4], in test [5] and in test [6] was inactive. Besides, the result in [7], in [8], in test [9] and in [10] was inactive.
Regarding `Nc1ccc(Cl)cc1`, the outcome in test [1], in test [2], in test [3], in test [4], in [5] and in test [6] was inactive. The result in test [7], in test [8] and in [9] was inactive. For the same compound, in test [10], the concentration at half-maximal activity (AC50) was 7.71 µM (active).
Consider `O=S1(=O)OCC2C(CO1)C1(Cl)C(Cl)=C(Cl)C2(Cl)C1(Cl)Cl` (stereo not given), for which the outcome in test [1], in test [4], in [6], in test [7], in test [8] and in [9] was inactive. In addition, the outcome in test [10] was inactive. Further, the AC50 is 20 µM (active) in [2], 20.9 µM (active) in test [3] and 30.1 µM (active) in test [5].
On to `CCOP(=S)(OCC)SCS(=O)(=O)CC`, for which the result in [1], in [2], in [3], in test [4], in test [5] and in test [6] was inactive. For the same compound, the result in [7], in [8], in test [9] and in [10] was inactive.
`Nc1ccc2ccccc2c1`: the outcome in test [1], in test [3], in [4], in [5], in [6] and in test [7] was inactive. Further, the outcome in [8], in test [9] and in test [10] was inactive. Moreover, the AC50 in test [2] was 12.5 µM (active).
Turning to `CCOP(=S)(OCC)SCSCC`, the result in [1], in [2], in test [3], in test [4], in [5] and in test [6] was inactive. Also, the outcome in test [7], in [8], in [9] and in test [10] was inactive.
`CCOP(=S)(Oc1ccc([N+](=O)[O-])cc1)c1ccccc1` (stereo not given): the AC50 in test [2] was 12.9 µM (active); in [4] it was 20 µM (active); in [7], 8.08 µM (active); in test [10], 6.37 µM (active). Besides, the result in test [3], in test [5], in test [6], in test [8] and in [9] was inactive.
Regarding `O=C(O)C=CC(F)(C(F)(F)F)C(F)(F)F`, the result in test [1], in test [2], in [3], in test [4], in test [5] and in [6] was inactive. The outcome in test [7], in test [8], in test [9] and in test [10] was inactive.
Consider `O=[N+]([O-])c1ccc(Cl)c(Cl)c1`, for which the result in test [1], in [2], in test [3], in [4], in [5] and in test [6] was inactive. Further, the result in test [7], in test [8], in [9] and in test [10] was inactive.
As for `ClC(Cl)(Cl)c1ccccc1`, the outcome in test [1], in [2], in test [3], in [4], in [5] and in test [6] was inactive. For the same compound, the result in [7], in test [8], in test [9] and in [10] was inactive.
For the compound `CCC1(c2ccccc2)C(=O)N=C(O)NC1=O` (stereo not given), the result in test [1], in test [2], in test [3], in [4], in test [5] and in [6] was inactive. Besides, the outcome in [7], in test [8], in test [9] and in test [10] was inactive.
Consider `O=C(O)C(F)(F)OC(F)(F)C(F)(F)OC(F)(F)C(=O)O`, for which the result in [1], in test [2], in test [3], in test [4], in [5] and in [6] was inactive. Also, the result in test [7], in [8], in test [9] and in test [10] was inactive.
On to `Cc1ccc([N+](=O)[O-])cc1C`, for which the outcome in test [1], in [2], in test [3], in [4], in [5] and in [6] was inactive. Further, the outcome in test [7], in test [8], in test [9] and in test [10] was inactive.
